Data published in PubChem BioAssay (NCATS).
Values joined by “and” are separate entries in the source; they are usually repeats but may differ in a detail not shown here. Equal entries are not always repeated. Results filed as inconclusive are left out. Active and inactive are the calls of the source. Unless noted, the call rests on the fitted dose curve.

Columns and labels:
[1] = Cell Viability - HepG2 (AID 433); details: qHTS;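 further: potency means the concentration at half of the fitted maximal effect; potency for ATP loss meaning cytotoxicity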
Method in brief: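 Read-out is luciferase-based quantitation of cellular ATP as a measure of viable HepG2 cells after 40 h treatment at 37 °C. Signal decrease is scaled between DMSO-only and 100 uM tamoxifen controls, with AC50 fitted by the Hill equation.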

[2] = Cell Viability - N2a (AID 540; active means well fitted cell-killing curve with a large enough effect;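 further: plate controls were DMSO alone for no effect and tamoxifen control for full effect; nearly all actives have a fitted effect of over 45% in size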); details: N2a mouse neuroblastoma cell viability; activity change, negative = cytotoxicity: at 92.2 µM (top of the series)
Method in brief: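 First, 1500 N2a cells per well incubate 5 hr at 37 °C; next, compounds are added and incubated 40 hr at 37 °C; finally CellTiter-Glo is added and luminescence read after 20 min, with AC50 derived by Hill modeling.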

[3] = MultiTox-Fluor Cytotoxicity Assay - LYMP1-001 - Live Cells (AID 947; active means well fitted cell-killing curve with a large enough effect;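 further: 0% = DMSO only and full inhibition = tetraoctylammonium bromide control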); details: LYMP1-001 lymphoblastoid cells, live-cell protease fluorescence viability; series mostly up to 92.2 µM
[4] = biological target: Estrogen receptor (Homo sapiens) (UniProt P03372); assay: qHTS assay for small molecule antagonists of estrogen receptor alpha signaling (AID 588513; active means well fitted curve in the direction sought with a large enough effect in the signal ratio, with a control signal flat, not every such curve was filed as active; the % refers to the signal ratio; further: on the % scale 0 is the no-effect control and ±100 the full control effect); details: ER-alpha-UAS-bla HEK293, beta-lactamase ratio, antagonist mode; series mostly up to 76.9 µM
Method in brief: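 Fluorescence from CCF4 substrate after 2 h at room temperature gave reporter activity; cells had been exposed to compound and 0.5nM 17-beta-estradiol for 18 h at 37 C. Hill-equation fitting yielded IC50 and maximal response.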

[5] = biological target: Bile acid receptor (Homo sapiens) (UniProt Q96RI1); assay: qHTS assay for small molecule agonists of farnesoid X receptor signaling (AID 588527); details: HEK293T FXR-UAS-bla, beta-lactamase ratio, 16 h; stronger effect = higher value;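 further: 0% = vehicle basal and 100% = reference agonist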
Method in brief: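 Agonist-mode beta-lactamase reporter in GeneBLAzer FXR-UAS-bla HEK293T cells, titration up to 92 uM, 16 h exposure at 37 C, CCF4 fluorescence. Response scaled to DMSO (0%) and 100 uM chenodeoxycholic acid (100%), then Hill-fitted for EC50 and efficacy.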

[6] = biological target: Glucocorticoid receptor (Homo sapiens) (UniProt P04150); assay: qHTS assay for small molecule agonists of glucocorticoid receptor signaling (AID 588532; active means well fitted curve in the direction sought with a large enough effect in the signal ratio, with a control signal flat; the % refers to the signal ratio;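 further: 100% = dexamethasone at 0.1 µM and 0% = DMSO only wells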); details: HeLa MMTV-bla, beta-lactamase ratio, agonist, 18 h; stronger effect = higher value; percent of dexamethasone control, DMSO zero
Method in brief: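 MMTV-bla HeLa beta-lactamase reporter cells in 1% charcoal/dextran FBS medium, compounds up to 92 uM for 18 h at 37 C, CCF4 readout; normalized to 0.1 uM dexamethasone (100%), EC50 and efficacy from Hill fits.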

[7] = biological target: Peroxisome proliferator-activated receptor delta (Homo sapiens) (UniProt Q03181); assay: qHTS assay for small molecule agonists of peroxisome proliferator-activated receptor delta signaling (AID 588534); details: HEK293T PPARdelta-UAS-bla, beta-lactamase ratio, 18 h; series mostly up to 76.7 µM;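 further: 0% = DMSO basal wells and 100% = positive control agonist at 10 µM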
Method in brief: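 Reporter cells were plated and held 5 hrs at 37 C before compounds were added. After 18 hrs at 37 C, CCF4 dye was loaded for 2 hrs at RT and fluorescence measured.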

[8] = qHTS assay for small molecule antagonists of peroxisome proliferator-activated receptor delta signaling (AID 588535; active means well fitted inhibition curve with a large enough effect in the signal ratio, with a control signal flat, not every such curve was filed as active; the % refers to the signal ratio;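 on max response: cells co-treated with a PPAR-delta agonist as stimulator during compound exposure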); details: HEK293T PPARd-UAS-bla, beta-lactamase FRET ratio, 18 h; 460 nm channel
Method in brief: (§1)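 Cells were seeded at 4000 per well in assay medium containing 2% charcoal/dextran FBS and held 5 hrs at 37 C. Compounds were then added for 18 hrs. CCF4 substrate was applied for 2 hrs at room temperature before fluorescence reading.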

[9] = biological target: Peroxisome proliferator-activated receptor delta (Homo sapiens) (UniProt Q03181); assay: as above; details: HEK293T PPARd-UAS-bla, beta-lactamase FRET ratio, 18 h; series mostly up to 76.7 µM
Method in brief: as §1

[10] = biological target: Peroxisome proliferator-activated receptor gamma (Homo sapiens) (UniProt P37231); assay: qHTS assay for small molecule agonists of peroxisome proliferator-activated receptor gamma signaling (AID 588536; active means well fitted curve in the direction sought with a large enough effect in the signal ratio, with a control signal flat, not every such curve was filed as active; the % refers to the signal ratio;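 further: 0% = DMSO basal wells and 100% = rosiglitazone at 2 µM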); details: HEK293 PPARg-UAS-bla, beta-lactamase ratio, 16 h, percent of rosiglitazone response, DMSO as zero; series mostly up to 76.7 µM
Method in brief: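 Ratiometric blue/green fluorescence (405 nm excitation; 460 and 530 nm emission) from CCF4-loaded HEK293 reporter cells serves as signal. Exposure to test compounds lasts 16 h at 37 C in medium containing 1% charcoal/dextran-treated serum.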

[11] = biological target: Peroxisome proliferator-activated receptor gamma (Homo sapiens) (UniProt P37231); assay: qHTS assay for small molecule antagonists of peroxisome proliferator-activated receptor gamma signaling (AID 588537; active means well fitted inhibition curve with a large enough effect in the signal ratio, with a control signal flat, not every such curve was filed as active; the % refers to the signal ratio;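 further: reporter cells co-stimulated with 50 nM rosiglitazone agonist during compound treatment; % of control where 0% means no effect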); details: HEK293 PPARg-UAS-bla, beta-lactamase ratio, antagonist mode; series mostly up to 76.8 µM
Method in brief: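 Step one: plate 3000 HEK293 UAS-bla cells per well in medium with 1% stripped serum and hold 6-6.5 h at 37 C. Step two: add compound and 50 nM agonist for 16 h. Step three: CCF4 loading, fluorescence read.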

[12] = biological target: Thyroid hormone receptor beta (Homo sapiens) (UniProt P10828); assay: qHTS assay for small molecule agonists of thyroid hormone receptor beta signaling (AID 588545); details: TR-UAS-bla GripTite HEK 293, beta-lactamase ratio, agonist mode, 18 h; series mostly up to 76.7 µM
Method in brief: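 Cells (2500/well) were seeded, incubated 4 hrs at 37 C, dosed with a compound series, incubated 18 hrs, loaded with CCF4 dye for 2 hrs at RT, then read for fluorescence. Data were scaled between DMSO (0%) and 10 nM T3 (100%).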

[13] = biological target: Thyroid hormone receptor beta (Homo sapiens) (UniProt P10828); assay: qHTS assay for small molecule antagonists of thyroid hormone receptor beta signaling (AID 588547; active means well fitted inhibition curve with a large enough effect in the signal ratio, with a control signal flat, not every such curve was filed as active; the % refers to the signal ratio;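 further: cells stimulated with 0.4 nM T3 agonist during compound exposure; on the % scale 0 is the no-effect control and ±100 the full control effect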); details: TR-UAS-bla HEK293, beta-lactamase ratio, antagonist mode, 18 h
Method in brief: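 TR-UAS-bla GripTite HEK293 cells in 2% charcoal/dextran FBS medium; compounds 0.59 nM to 92 uM with T3 at 0.4nM final, 18 h at 37 C. Beta-lactamase read by CCF4 fluorescence (460/530 nm); Hill fits gave IC50 and efficacy.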

[14] = qHTS assay for small molecule agonists of the antioxidant response element (ARE) signaling pathway (AID 651741; active means well fitted activation curve with a large enough effect in the signal ratio; the % refers to the signal ratio; further: potency means the concentration at half of the fitted maximal effect; on activation: % of control where 0% means no effect); details: HepG2 ARE-bla reporter, beta-lactamase FRET ratio, 16 h; series mostly up to 96 µM
Method in brief: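 HepG2 ARE-bla cells plated at 2,000 cells/well and incubated 5 h at 37 C/5% CO2 received 23 nL compound in DMSO. After 16 h at 37 C, LiveBLAzer B/G FRET substrate was applied for 2 h at room temperature and fluorescence read.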

[15] = qHTS assay for small molecule activators of the p53 signaling pathway (AID 651743; active means well fitted activation curve with a large enough effect in the signal ratio, not every such curve was filed as active; the % refers to the signal ratio; further: % of control where 0% means no effect); details: HCT-116 p53RE-bla, beta-lactamase FRET ratio, 16 h; activation: stronger effect = higher value
Method in brief: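 HCT-116 p53RE-bla, 4,000 cells/well; 5 h settle; cpd/DMSO 16 h, 37 C; LiveBLAzer B/G 2 h RT; fluorescence intensity.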

[16] = Cell Viability - BJ (AID 421); details: BJ fibroblast viability, qHTS;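 further: potency means the concentration at half of the fitted maximal effect; cells exposed to compound for 40 hours at 37 °C before readout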
Method in brief: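 Cytotoxicity as drop in intracellular ATP (CellTiter-Glo, 20 min RT) after 40 hr compound exposure of BJ fibroblasts at 37 °C. Titrations scaled between DMSO and 100 uM tamoxifen, Hill-fitted for AC50.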

[17] = Cell Viability - MRC5 (AID 434); details: MRC5 lung fibroblast viability, qHTS;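 further: potency means the concentration at half of the fitted maximal effect; potency reflects cytotoxicity seen as loss of intracellular ATP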
Method in brief: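 MRC5 normal human lung fibroblasts, 1500 cells/well, exposed to compound for 40 hr at 37 C. Cellular ATP was read by CellTiter-Glo luminescence; data normalized to DMSO and 100 uM tamoxifen, with AC50 from Hill fits.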

[18] = biological target: Glucocorticoid receptor (Homo sapiens) (UniProt P04150); assay: qHTS assay for small molecule antagonists of glucocorticoid receptor signaling (AID 588533; active means well fitted inhibition curve with a large enough effect in the signal ratio, with a control signal flat, not every such curve was filed as active; the % refers to the signal ratio; further: on the % scale 0 is the no-effect control and ±100 the full control effect); details: HeLa MMTV-bla, GRE beta-lactamase ratio, antagonist mode, 18 h; series mostly up to 76.8 µM
Method in brief: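 Antagonist-mode qHTS: compound titrations added to GRE-bla HeLa cells, then dexamethasone 2 nM final; 18 h, 37 C. CCF4 FRET fluorescence normalized to dexamethasone and DMSO; IC50 from Hill fit.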

[19] = biological target: Vitamin D3 receptor (Homo sapiens) (UniProt P11473); assay: qHTS assay for small molecule antagonists of vitamin D receptor signaling (AID 588541); details: HEK293T VDR-UAS-bla, beta-lactamase ratio, antagonist mode; series mostly up to 76.7 µM;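 further: receptor activated by calcitriol during compound treatment; on the % scale 0 is the no-effect control and ±100 the full control effect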
Method in brief: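 VDR-UAS-bla HEK293T cells in 2% charcoal-stripped FBS were stimulated with 1-alpha,25-dihydroxyvitamin D3 (3 nM final) plus compound for 16 h at 37 C. The beta-lactamase CCF4 readout was normalized to 50 nM agonist and DMSO, and Hill fits gave IC50.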

[20] = qHTS assay for small molecule disruptors of the mitochondrial membrane potential - 1 hr assay (AID 651754); details: series mostly up to 92.2 µM; further: on the % scale 0 is the no-effect control and ±100 the full control effect; nearly all actives have a fitted effect of over 35% in size
Method in brief: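 Steps: seed HepG2 cells and let attach overnight; pin-transfer compound or vehicle; incubate 1 hr at 37C; add Mito-MPS dye for 30 min; read two-channel fluorescence for monomer and aggregate forms.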

Chain of Bile acid receptor (Homo sapiens) (Q96RI1 whole entry, looked up): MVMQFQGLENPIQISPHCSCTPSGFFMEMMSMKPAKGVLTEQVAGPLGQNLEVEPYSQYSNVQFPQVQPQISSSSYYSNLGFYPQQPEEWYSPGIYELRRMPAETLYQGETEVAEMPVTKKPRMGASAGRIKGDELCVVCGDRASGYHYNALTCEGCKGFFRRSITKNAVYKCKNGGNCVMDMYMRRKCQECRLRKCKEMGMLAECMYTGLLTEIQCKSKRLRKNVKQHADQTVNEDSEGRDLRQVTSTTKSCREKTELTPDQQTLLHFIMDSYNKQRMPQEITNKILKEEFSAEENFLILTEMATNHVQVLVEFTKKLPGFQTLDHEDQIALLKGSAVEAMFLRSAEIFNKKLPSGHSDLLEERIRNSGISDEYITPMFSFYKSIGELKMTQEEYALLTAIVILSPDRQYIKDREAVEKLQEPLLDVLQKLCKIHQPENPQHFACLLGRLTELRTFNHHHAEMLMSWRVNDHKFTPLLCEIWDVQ
Chain of Estrogen receptor (Homo sapiens) (P03372 whole entry, looked up): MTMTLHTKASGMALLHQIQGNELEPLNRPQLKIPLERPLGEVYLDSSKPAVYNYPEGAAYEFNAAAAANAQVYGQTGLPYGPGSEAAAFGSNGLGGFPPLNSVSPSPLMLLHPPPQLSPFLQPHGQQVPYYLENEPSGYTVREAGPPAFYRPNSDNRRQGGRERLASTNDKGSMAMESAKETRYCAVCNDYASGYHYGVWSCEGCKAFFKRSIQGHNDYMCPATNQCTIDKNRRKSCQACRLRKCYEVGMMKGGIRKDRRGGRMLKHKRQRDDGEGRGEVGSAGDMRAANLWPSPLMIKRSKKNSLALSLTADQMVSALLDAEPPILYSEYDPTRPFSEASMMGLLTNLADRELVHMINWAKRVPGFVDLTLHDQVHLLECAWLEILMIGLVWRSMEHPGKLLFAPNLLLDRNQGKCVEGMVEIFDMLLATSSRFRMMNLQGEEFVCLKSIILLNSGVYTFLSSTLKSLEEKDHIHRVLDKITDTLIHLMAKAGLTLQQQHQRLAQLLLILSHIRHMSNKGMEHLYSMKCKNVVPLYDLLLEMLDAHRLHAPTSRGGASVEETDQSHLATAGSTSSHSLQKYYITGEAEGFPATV
Chain of Peroxisome proliferator-activated receptor delta (Homo sapiens) (Q03181 whole entry, looked up): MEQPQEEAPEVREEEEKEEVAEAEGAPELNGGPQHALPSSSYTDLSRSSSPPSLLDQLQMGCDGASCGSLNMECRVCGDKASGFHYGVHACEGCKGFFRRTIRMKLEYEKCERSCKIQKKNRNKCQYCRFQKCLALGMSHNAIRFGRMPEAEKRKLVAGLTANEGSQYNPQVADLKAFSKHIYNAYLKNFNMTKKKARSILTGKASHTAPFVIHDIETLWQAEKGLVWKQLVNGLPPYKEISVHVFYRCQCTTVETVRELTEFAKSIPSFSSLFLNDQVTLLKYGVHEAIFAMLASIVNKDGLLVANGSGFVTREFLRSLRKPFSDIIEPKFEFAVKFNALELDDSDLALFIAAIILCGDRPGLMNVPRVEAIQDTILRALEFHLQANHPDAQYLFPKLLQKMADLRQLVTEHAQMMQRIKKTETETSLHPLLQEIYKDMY
Chain of Vitamin D3 receptor (Homo sapiens) (P11473 whole entry, looked up): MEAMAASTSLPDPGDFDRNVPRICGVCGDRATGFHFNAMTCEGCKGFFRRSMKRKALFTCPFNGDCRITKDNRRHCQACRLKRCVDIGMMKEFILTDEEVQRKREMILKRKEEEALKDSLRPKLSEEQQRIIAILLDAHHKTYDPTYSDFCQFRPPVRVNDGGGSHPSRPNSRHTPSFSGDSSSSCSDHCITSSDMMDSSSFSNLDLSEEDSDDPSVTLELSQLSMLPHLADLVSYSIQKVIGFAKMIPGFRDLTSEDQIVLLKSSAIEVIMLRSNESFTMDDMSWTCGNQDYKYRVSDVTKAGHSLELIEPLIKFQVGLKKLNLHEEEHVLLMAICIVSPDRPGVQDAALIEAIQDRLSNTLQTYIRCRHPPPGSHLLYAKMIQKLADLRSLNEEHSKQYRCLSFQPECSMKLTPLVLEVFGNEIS
Chain of Thyroid hormone receptor beta (Homo sapiens) (P10828 whole entry, looked up): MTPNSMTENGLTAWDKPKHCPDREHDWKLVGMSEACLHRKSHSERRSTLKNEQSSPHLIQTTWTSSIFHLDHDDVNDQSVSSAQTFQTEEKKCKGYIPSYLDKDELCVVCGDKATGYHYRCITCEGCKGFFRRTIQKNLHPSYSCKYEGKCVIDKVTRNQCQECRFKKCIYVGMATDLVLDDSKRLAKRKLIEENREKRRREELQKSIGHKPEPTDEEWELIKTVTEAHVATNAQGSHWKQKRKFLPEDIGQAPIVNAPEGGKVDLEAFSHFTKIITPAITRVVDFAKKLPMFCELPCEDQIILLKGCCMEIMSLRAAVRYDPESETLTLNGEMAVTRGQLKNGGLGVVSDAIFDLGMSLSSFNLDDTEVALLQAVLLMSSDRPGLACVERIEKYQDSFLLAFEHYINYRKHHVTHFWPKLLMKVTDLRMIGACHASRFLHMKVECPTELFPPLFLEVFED
Chain of Peroxisome proliferator-activated receptor gamma (Homo sapiens) (P37231 whole entry, looked up): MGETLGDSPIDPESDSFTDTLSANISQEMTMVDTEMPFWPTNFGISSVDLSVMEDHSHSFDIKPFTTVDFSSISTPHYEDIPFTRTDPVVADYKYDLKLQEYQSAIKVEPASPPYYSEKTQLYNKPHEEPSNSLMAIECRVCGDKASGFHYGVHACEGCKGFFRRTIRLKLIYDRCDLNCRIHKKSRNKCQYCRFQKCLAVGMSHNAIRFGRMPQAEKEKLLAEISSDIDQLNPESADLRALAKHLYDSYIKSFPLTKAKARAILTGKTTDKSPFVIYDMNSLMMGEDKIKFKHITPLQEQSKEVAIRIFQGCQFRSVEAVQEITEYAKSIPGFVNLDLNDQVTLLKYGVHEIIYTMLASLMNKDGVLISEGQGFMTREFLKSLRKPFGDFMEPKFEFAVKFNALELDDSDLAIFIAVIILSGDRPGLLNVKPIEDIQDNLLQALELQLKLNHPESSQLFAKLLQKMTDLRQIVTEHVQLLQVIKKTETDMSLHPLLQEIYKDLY
Chain of Glucocorticoid receptor (Homo sapiens) (P04150 whole entry, looked up): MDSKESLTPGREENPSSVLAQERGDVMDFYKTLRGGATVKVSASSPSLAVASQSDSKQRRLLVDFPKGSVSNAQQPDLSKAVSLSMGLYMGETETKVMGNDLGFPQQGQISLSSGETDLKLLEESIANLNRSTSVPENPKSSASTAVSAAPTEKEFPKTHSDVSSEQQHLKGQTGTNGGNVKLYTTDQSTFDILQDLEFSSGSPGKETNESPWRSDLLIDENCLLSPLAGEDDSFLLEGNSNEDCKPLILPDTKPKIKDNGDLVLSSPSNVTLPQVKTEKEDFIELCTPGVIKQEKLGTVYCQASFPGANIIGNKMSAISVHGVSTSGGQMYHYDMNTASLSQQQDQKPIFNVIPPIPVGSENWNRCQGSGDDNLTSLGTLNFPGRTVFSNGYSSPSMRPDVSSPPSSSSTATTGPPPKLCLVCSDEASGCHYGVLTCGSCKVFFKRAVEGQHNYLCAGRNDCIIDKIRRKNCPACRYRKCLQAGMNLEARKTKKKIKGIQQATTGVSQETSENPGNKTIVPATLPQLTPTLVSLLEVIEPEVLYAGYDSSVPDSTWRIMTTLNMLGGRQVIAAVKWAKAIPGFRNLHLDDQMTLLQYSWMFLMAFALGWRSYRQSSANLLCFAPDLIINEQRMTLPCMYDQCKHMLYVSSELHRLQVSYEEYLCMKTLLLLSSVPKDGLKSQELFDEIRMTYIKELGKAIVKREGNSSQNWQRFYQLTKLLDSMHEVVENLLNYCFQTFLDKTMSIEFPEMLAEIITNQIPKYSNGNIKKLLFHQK

CCOP(=S)(OCC)Oc1nc(Cl)c(Cl)cc1Cl
21.6%: max response [8]
active: Potency [14] 37.6 µM [middle of 4 runs]
inactive: Potency [1] > 92 µM | Potency [2] | outcome [3] | Potency [4] | activation [5] -1.55% [middle of 4 runs] | activation [6] 0.796% [middle of 4 runs] | outcome [7] | outcome [9] | outcome [10] | Potency [11] | Potency [12] | activity change % (negative = inhibition) [13] 4.5% and 5.64% and -7.44% | activation [15] 2.38% [middle of 4 runs]

Brc1ccc(Oc2ccc(Br)cc2Br)c(Br)c1
inactive: Potency [16] > 92 µM | Potency [1] > 92 µM | Potency [17] > 92 µM | outcome [3] | Potency [4] | activation [5] -1.06% | Potency [11] | Potency [12]

O=P(OCCCl)(OCCCl)OCCCl
19.2%: max response [8]
inactive: Potency [1] > 92 µM | Potency [17] > 92 µM | outcome [3] | activation [5] -0.898% | outcome [18] | outcome [7] | outcome [10] | outcome [19] | Potency [12] | activity change % (negative = inhibition) [13] 2.42% | Potency [14] | activation [15] -2.67% | Potency [20]

C=COC(C)=O
inactive: Potency [1] > 92 µM | Potency [17] > 92 µM | outcome [19] | Potency [12] | activity change % (negative = inhibition) [13] 0.373%

N#CC(O)c1ccccc1 (centres undefined)
inactive: Potency [1] > 92 µM | Potency [17] > 92 µM | Potency [2] | outcome [3] | activation [5] -0.559% | activation [6] -0.987% | outcome [18] | outcome [7] | outcome [9] | Potency [11] | outcome [19] | Potency [12] | activity change % (negative = inhibition) [13] 8.13% | Potency [14]
6.88%: max response [8]

N#CCCC#N
18.6%: max response [8]
inactive: Potency [17] > 92 µM | Potency [2] | outcome [3] | Potency [4] | activation [5] -0.443% | outcome [7] | outcome [19] | activity change % (negative = inhibition) [13] 5.23% | Potency [14] | activation [15] -0.196%

N#C/C=C/C#N
inactive: Potency [1] > 92 µM | Potency [17] > 92 µM | outcome [3] | Potency [4] | outcome [18] | activity change % (negative = inhibition) [13] -13.1% | Potency [20]
active: Potency [14] 37.6 µM

CN(C)c1ccc(N=Nc2ccccc2)cc1
inactive: Potency [16] > 92 µM | Potency [1] > 92 µM | Potency [17] > 92 µM | outcome [3] | activation [5] -4.32% | activation [6] 0.929% | outcome [9] | outcome [19] | Potency [12] | activity change % (negative = inhibition) [13] -4.36% | activation [15] -7.04%
-40.3%: max response [8]
active: Potency [14] 37.6 µM
